Screening results: PubChem, National Center for Advancing Translational Sciences (NCATS)
Shiga toxin inh: A qHTS for Small Molecule Inhibitors of Shiga Toxin. Vero cells, Shiga toxin protein synthesis inhibition reporter. inhibition, % at 38.7 µM. 9.2% of 290,000 active. AID 2315, 2010; in the data active means inhibition mostly above about 28%, no sharp cut-off; inactive means mostly below about 43%; further: 0% is about no effect
Cycloheximide cs: Cycloheximide Counterscreen for Small Molecule Inhibitors of Shiga Toxin | max response, % | 12% of 300,000 active | cell reporter, cycloheximide protein synthesis inhibition counterscreen | AID 2314, 2010; in the data active means max response mostly above about 13%, no sharp cut-off; inactive means mostly below about 14%; further: read at 38.3 µM for the half of the compounds with a filed dose; 0% is about no effect
Pf growth 96h: Primary qHTS for delayed death inhibitors of the malarial parasite plastid, 96 hour incubation | P. falciparum luciferase reporter growth, 96 h | Potency, µM (doses to about 28.7 µM), inactives show at the highest dose activity change, negative = inhibition, usual class: inhibitors | 6.9% of 320,000 active; further: potency means the concentration at half of the fitted maximal effect; on the % scale 0 is the no-effect control and ±100 the full control effect
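Readout is luminescence from an integrated firefly luciferase in P. falciparum. Red cells, 2% hematocrit and 0.05% parasitemia final, were cultured with compound through two parasite generations (96 hours) at 37 C, 5% CO2.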
LmPK inhibitor: qHTS Assay for Inhibitors of Leishmania Mexicana Pyruvate Kinase (LmPK); Q27686; purified LmPK, Kinase-Glo ATP luminescence, 1 h; Potency, µM (titrated, usually from 57.5 µM), inactives show at the highest dose activity change, negative = inhibition, actives largely listed as inhibitors; 0.37% of 290,000 active; AID 1721, 2009; further: potency means the concentration at half of the fitted maximal effect; on the % scale 0 is the no-effect control and ±100 the full control effect
Target sequence (Q27686 whole entry, looked up): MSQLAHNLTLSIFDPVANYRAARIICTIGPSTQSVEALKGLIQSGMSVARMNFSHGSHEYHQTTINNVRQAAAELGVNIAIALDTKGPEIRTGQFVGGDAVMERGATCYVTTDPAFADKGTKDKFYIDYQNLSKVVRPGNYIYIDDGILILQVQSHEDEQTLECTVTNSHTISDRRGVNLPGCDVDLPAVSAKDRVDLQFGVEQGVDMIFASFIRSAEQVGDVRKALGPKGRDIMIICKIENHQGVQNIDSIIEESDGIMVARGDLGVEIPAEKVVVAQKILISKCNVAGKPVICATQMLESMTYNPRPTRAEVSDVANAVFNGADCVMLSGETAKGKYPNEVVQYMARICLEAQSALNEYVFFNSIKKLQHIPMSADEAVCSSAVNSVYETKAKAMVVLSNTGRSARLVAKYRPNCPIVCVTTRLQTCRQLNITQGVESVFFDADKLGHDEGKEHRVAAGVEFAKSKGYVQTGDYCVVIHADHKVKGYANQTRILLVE
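0.1 nM LmPK, 0.5 mM PEP, 0.1 mM ADP; 50 mM imidazole pH 7.2, 7 mM MgCl2, 50 mM KCl; 1 h RT. Kinase-Glo luminescence readout, normalized to no-enzyme (full inhibition) and uninhibited wells.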
Pf growth 48h: Primary qHTS for delayed death inhibitors of the malarial parasite plastid, 48 hour incubation; 5.9% of 310,000 active; AID 504832, 2011; Potency, µM (series often up to 28.7 µM), for inactives: at the top dose activity change, negative = inhibition, actives largely listed as inhibitors; P. falciparum luciferase growth in erythrocytes, 48 h; further: potency means the concentration at half of the fitted maximal effect; on the % scale 0 is the no-effect control and ±100 the full control effect
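Read-out is firefly luciferase luminescence from an integrated reporter in P. falciparum, so falling signal marks reduced parasite growth. Infected erythrocytes were at 2% hematocrit and 0.1% parasitemia (final) in Albumax-supplemented RPMI 1640.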
* hit, by the source's call; ? = inconclusive; · = not tested or not shown; [ ] = remark or other dose. Hits are enriched below; roughly 22% of the tested compounds scored in any of these assays. Unless noted, the call rests on the fitted dose curve; in most records, active means well fitted inhibition curve with a large enough effect; inconclusive means small, poorly fitted or top-dose-only effect, or another doubt; inactive means no such curve, though single readings can be large or run the other way.

SMILES | Shiga toxin inh | Cycloheximide cs | Pf growth 96h | LmPK inhibitor | Pf growth 48h
COc1ccc(C2c3[nH]c4ccccc4c3CCN2C(=O)c2ccccc2C(C)=O)c(F)c1 (configuration not stated) | 29* | 18* | -18% | -2% | ?
CN(C(=O)/C=C/c1ccc2c(c1)OCO2)c1ccccc1 | 92* | 42* | ? | -7% | 82%
CCCn1c(=O)n(C)c(=O)c2c(SCC(=O)Nc3cc(C)on3)nc(C(C)(C)C)nc21 | · | · | ? | · | 10µM*
c1ccc2sc(NC3=NCCN3)nc2c1 | 65* | 30* | 41% | -6% | 76%
Cc1ccc(S(=O)(=O)NCC(=O)OC(C)C(=O)NC(=O)NC2CCCCC2)cc1C (configuration not stated) | · | · | -2% | · | -16%
Nc1nc(-c2ccccc2)c(-c2ccccc2)n1N | 48 | 9 | 18% | 0% | 17%
Cc1occc1C(=O)N/N=C/c1ccc(Br)s1 | 63* | 42* | 30% | 25µM* | 23%
COc1cccc(C2=CC(c3ccc(C)cc3)n3ncnc3N2)c1 (configuration not stated) | 18 | -1 | 46% | 3% | ?
O=C1N/C(=N\N=C\c2ccc3ncccc3c2)SC1Cc1ccc(SC(F)F)cc1 (configuration not stated) | -15 | -3 | · | -1% | 15%
Cc1nn(C)c(Oc2ccccc2)c1CCNC(=O)C(C)(C)C | 25 | -2 | ? | 9% | ?
COc1ccccc1NC(=O)C(=O)N/N=C(\C)CC(=O)Nc1ccccc1C(F)(F)F | 24 | 2 | 17% | 1% | ?
CCCn1c(N)c(C(=O)CN(C)CC(=O)Nc2cc(C)ccc2C)c(=O)[nH]c1=O | · | · | 15% | · | 5%
Cc1ccc(OCC(=O)Nc2sc3c(c2C#N)CCC3)cc1C | 16 | -2 | ? | 2% | 3%
CCOc1ccc(S(=O)(=O)NCCC(=O)NCC(c2ccc(F)cc2)N2CCOCC2)cc1 (configuration not stated) | · | · | 24% | · | ?
COC(=O)c1ccc(NC(=O)c2ccc(F)cc2)o1 | 35 | 5 | 9% | -2% | 74%
O=C(Nc1cccc2nsnc12)c1ccc2c(c1)OCO2 | 52* | 17 | 51% | ? | 94%
Cc1cc2oc(=O)cc(CN3CCCCC3C)c2cc1Cl (configuration not stated) | -4 | 2 | -13% | 0% | ?
COc1ccc(N(C(=O)c2snc(C(N)=O)c2N)C(C(=O)NC2CCCCC2)c2ccc(C)o2)cc1 (configuration not stated) | -12 | -9 | -21% | 6% | 8.3µM*
Clc1cccc(N/N=C/c2ccc(N3CCOCC3)cc2)c1 | 32 | 38* | ? | 1% | -22%
O=S(=O)(c1ccc(Br)c2ccccc12)N1CCCC1 | 3 | -2 | 11% | 1% | 3%
Cc1cc(C)n(S(=O)(=O)c2ccc3oc(=O)ccc3c2)n1 | 39 | -4 | -1% | 1% | 20%
Nc1nc2ccccc2n1/N=C/c1ccc(-c2ccccc2)o1 | 72* | 25* | 14% | 2% | 20%
COC(=O)c1c(C)noc1-c1snnc1C | -17 | -2 | 31% | -4% | -4%
CCOC(=O)C1CCN(C(=O)C2CCN(c3nnc(-n4cccc4)s3)CC2)CC1 | -4 | 13 | -28% | 7% | ?
CC1CN(S(=O)(=O)c2cccc(C(=O)Nc3ccccc3N3CCCCC3)c2)CC(C)O1 (configuration not stated) | · | · | ? | · | 12µM*
SMILES | Shiga toxin inh | Cycloheximide cs | Pf growth 96h | LmPK inhibitor | Pf growth 48h
Cc1csc(CN(C)C(=O)CC2C(=O)NCCN2Cc2ccc(F)cc2Cl)n1 (configuration not stated) | -8 | -2 | 75% | -9% | 2%
Cc1nnc(NC(=O)c2nc(S(=O)(=O)Cc3ccccc3)ncc2Cl)s1 | 86* | 63* | -10% | 0% | 1%
O=C(O)c1ccccc1N/N=C/c1cc(Br)cc(Br)c1O | 127* | 37* | 353% | 6% | 169%
Cc1ccc(/C(N)=N/OC(=O)CCc2ccccc2)cc1 | 91* | 33* | 217% | -1% | 43%
COCCCNC(=O)c1nc2ccccc2c(=O)n1NC(=O)Nc1c(Cl)cccc1Cl | 13 | -2 | 8% | 1% | 3%
Cc1nn(CC(=O)N(C)C2(C#N)CCCCC2)c(C)c1[N+](=O)[O-] | · | · | 40% | · | 4%
O=C(c1ccc([N+](=O)[O-])cc1)N1CCSC1c1cccc(Cl)c1 (configuration not stated) | 8 | 1 | ? | 5% | -9%
CCc1ccccc1NC(=O)COc1ccc2c(c1)OCO2 | 47* | 15* | 0% | 1% | -7%
Cc1ccc(-c2cc(C(=O)OCn3nnc4ccccc4c3=O)c3ccccc3n2)cc1 | -4 | 1 | 16% | 3% | -21%
Cc1cc(C)c2c(CN3CCCCC3)cc(=O)oc2c1 | 7 | 11* | 4% | -9% | 17%
CCc1cc(C(=O)N2CCN(S(=O)(=O)c3cc(C)ccc3C)CC2)sc1C | · | · | ? | · | 13µM*
COc1cc2c(cc1OC)CN(CC(=O)NC(=O)NCc1ccccc1)CC2 | -11 | 2 | ? | 2% | 9.3µM*
O=C(Nc1ccc(Br)cc1)c1ccco1 | 16 | 30* | · | -17% | 113%
C=CCc1cccc(/C=N/n2cnnc2)c1O | -4 | -3 | ? | 4% | 44%
Cc1ccn2c(Nc3ccc4c(c3)OCO4)c(-c3ccc(O)cc3)nc2c1 | 41 | 11 | 12µM* | -3% | ?
COc1cccc(CNCCc2ccc3c(c2)OCO3)c1OC | · | -2 | ? | -1% | -12%
CCOC(=O)C1CCN(C(=O)c2ccccc2NC(C)=O)CC1 | 4 | 2 | 78% | 1% | 39%
COc1ccccc1N(CC(O)COc1ccc(C)cc1)S(=O)(=O)c1ccccc1 (configuration not stated) | 16 | 0 | 2.1µM* | 8% | ?
Cc1cc2nnc(SCC(=O)Nc3cccc(S(=O)(=O)N4CCOCC4)c3)n2c2ccccc12 | 11 | 3 | ? | 2% | ?
C/C=C/C=C\C(=O)Nc1cccc(C2=NOC3(C2)C[C@@H](C(N)=O)N(C(=O)c2cc([N+](=O)[O-])cc([N+](=O)[O-])c2)C3)c1 (some centres not stated) | -17 | -4 | -92% | 5% | ?
COc1cc(-c2ccccc2)[nH]c(=S)n1 | · | · | 7.4µM* | · | 35%
COc1cc(C(=O)N2CCCCCCC2)ccc1OC1CCN(C(C)=O)CC1 | 43* | 30* | ? | -7% | ?
COc1ccc(C2CC(O)(c3ccccc3)Oc3c(C)ccc(C(C)C)c32)cc1 (configuration not stated) | 17 | -3 | · | · | ·
CC(=O)c1cccc(NC(=S)NC(=O)CC(C)(C)C)c1 | 30 | 20* | -15% | 2% | -11%
